CHX counter = affects cycloheximide protein synthesis inhibition readout, counter-screen; max response, %; AID 2314; cell reporter, cycloheximide protein synthesis inhibition counterscreen; 12% of 300,000 active; in the data active = max response mostly above about 13%, no sharp cut-off; inactive = mostly below about 14%; note: read at 38.3 µM for the half of the compounds with a filed dose
Shiga inhibitor = inhibitors of Shiga toxin in Vero cells; Vero cells, Shiga toxin protein synthesis inhibition reporter; inhibition, % at 38.7 µM; 9.2% of 290,000 active; AID 2315; in the data active = inhibition mostly above about 28%, no sharp cut-off; inactive = mostly below about 43%
Giardia FBPA inh = Giardia lamblia aldolase inhibition | A8B2U2 | purified Giardia FBPA | Potency, µM (doses to about 59.6 µM), actives largely listed as inhibitors | 0.71% of 290,000 active; note: nearly all actives have a fitted effect of over 55% in size
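Giardia FBPA (40 nM reagent) was preincubated 10 min at RT with compound (up to 57.5 uM final), then substrate plus GAPDH/TPI/NAD/arsenate coupling system with diaphorase/resazurin was added; resorufin fluorescence (525/598 nm) was read after 20 min.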
TbPYK inhibitor = T. brucei pyruvate kinase inhibition | Q57TT1 | TbPYK enzyme, Kinase-Glo Plus ATP luminescence, 45 min | Potency, µM (titrated, usually from 76.8 µM), usual class: inhibitors | 0.12% of 410,000 active; note: nearly all actives have a fitted effect of over 50% in size
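In this concentration-response screen, enzyme-free wells defined baseline while DMSO plates tracked drift. Each reaction combined TbPYK, substrate, compound and 130 uM ADP for 45 min at room temperature. Kinase-Glo Plus luminescence gave the signal.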
RE007 growth inh = less growth of the S. pombe RE007 Vpr strain; AID 651644; Potency, µM (series often up to 92.2 µM), usual class: inhibitors; 0.21% of 360,000 active; S. pombe RE007 Vpr strain, BacTiter-Glo ATP luminescence, 24 h; active = well fitted falling curve with a large enough effect; inconclusive = small, poorly fitted or top-dose-only effect; inactive = no such curve, though single readings can be large or run the other way; note: nearly all actives have a fitted effect of over 50% in size
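Fission yeast strain RE007, carrying one chromosomally integrated HIV-1 vpr copy, was seeded at OD 0.01 in PMG+AL medium with 23 nL pinned compound. After 24 h at 30 °C and 99% humidity, viability was read by BacTiter-Glo luminescence.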
LmPK inh = blocks Leishmania mexicana pyruvate kinase activity; Q27686; purified LmPK, Kinase-Glo ATP luminescence, 1 h; Potency, µM (top dose mostly 57.5 µM), usual class: inhibitors; 0.37% of 290,000 active
Target sequence (Q27686 whole entry, looked up): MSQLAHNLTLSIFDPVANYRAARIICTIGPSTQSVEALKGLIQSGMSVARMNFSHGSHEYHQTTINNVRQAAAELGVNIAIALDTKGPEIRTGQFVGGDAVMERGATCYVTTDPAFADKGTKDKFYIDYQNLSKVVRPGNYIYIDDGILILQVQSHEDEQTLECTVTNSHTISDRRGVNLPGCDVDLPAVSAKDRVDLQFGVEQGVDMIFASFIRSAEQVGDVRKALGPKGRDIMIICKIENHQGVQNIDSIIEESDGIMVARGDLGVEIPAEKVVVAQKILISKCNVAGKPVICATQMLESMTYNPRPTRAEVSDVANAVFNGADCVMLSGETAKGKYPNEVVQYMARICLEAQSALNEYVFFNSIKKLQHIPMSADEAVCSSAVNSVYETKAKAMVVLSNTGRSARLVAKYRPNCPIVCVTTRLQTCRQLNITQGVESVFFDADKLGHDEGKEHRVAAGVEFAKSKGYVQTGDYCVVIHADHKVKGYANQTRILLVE
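Kinase-Glo luminescence read after 1 h RT reaction of 0.1 nM LmPK with 0.5 mM PEP and 0.1 mM ADP. Activity scaled between uninhibited and enzyme-free controls.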
Large screens that a line does not name were inactive; ! = not confirmed by another sample. Many of the other results were omitted from the sample, so hits are more common in it than they were. Unless noted, calls come from the whole dose curve; as a rule, active = well fitted curve in the direction sought with a large enough effect; inconclusive = small, poorly fitted or top-dose-only effect, or another doubt; inactive = no such curve, though single readings can be large; an effect the other way counts as inactive or inconclusive.

Cc1occc1C(=O)Nc1cccc([N+](=O)[O-])c1C	none
O=C1C=C(c2cnc3ccccc3c2)C[C@@H](c2ccc3c(c2)OCO3)C1	none (no result: CHX counter, Shiga inhibitor, Giardia FBPA inh, LmPK inh)
c1ccc2oc(C3=NNC(=NC4CC4)SC3)cc2c1	CHX counter 41, LmPK inh inconclusive
O=C(CCc1nnc(CCCc2ccccc2)o1)NCCc1ccco1	CHX counter 43, Shiga inhibitor 74
Cc1ccccc1-c1nc2sc3c(c2c(=O)o1)CCC3	none
Cc1cc(N(C)Cc2ccccc2)nc2cc(O)ccc12	CHX counter 20, Shiga inhibitor 44
O=S(=O)(c1ccc(N2CCOCC2)c(Cl)c1)N1CCOCC1	none
CC(=O)Nc1cccc(-c2nc3ccc(NC(C)=O)cc3[nH]2)c1	none
Cc1ccc(S(=O)(=O)n2nc(-c3ccccc3)nc2NCc2ccccc2Cl)cc1	none (no result: CHX counter, Shiga inhibitor, Giardia FBPA inh, RE007 growth inh, LmPK inh)
CCCCc1nnc(NC(=O)COC)s1	none
COCCNC(=O)c1ccc2c(Cl)c3c(nc2c1)CCC3	CHX counter 46, Shiga inhibitor 77
Cn1nc(-c2ccc(Cl)cc2)cc1NC(=O)Nc1ccccc1	CHX counter 31, Shiga inhibitor 66
COc1cc(S(=O)(=O)NCCc2c(C)[nH]c3ccc(C)cc23)ccc1Br	none (no result: CHX counter, Shiga inhibitor, Giardia FBPA inh, RE007 growth inh, LmPK inh)
O=C(NNc1ncnc2ccccc12)c1cccc(Cl)c1	CHX counter 31, Shiga inhibitor 52
O=C(NNC(=S)NC1CCCCC1)c1ccc(Cl)s1	CHX counter 21.0
CCc1ccc(OCC(=O)NC(C)(C)C)cc1	CHX counter 23, Shiga inhibitor 44
Cc1ccc(C)c(NC(=O)Cn2cc(C(=O)C3CC3)c3ccccc32)c1	none
CC1(C)Oc2ccc(C(=O)Nc3ccccc3)cc2N(CC#N)C1=O	CHX counter 18, Shiga inhibitor 38
O=C(Nc1ccccc1F)N1CCc2ccccc2C1	CHX counter 57, Shiga inhibitor 84
COc1cccc(C(=O)Nc2nnc(-c3cccs3)o2)c1	CHX counter 32.5
CN(C)c1ccc(Nc2ccc([N+](=O)[O-])cn2)cc1	CHX counter 34, Shiga inhibitor 132
CN(C)C(=S)Oc1ccccc1C1(C)OCCO1	none (no result: CHX counter, Shiga inhibitor, Giardia FBPA inh, LmPK inh)
O=c1ccn(Cc2ccccc2)c2ccccc12	none
Cc1cccc(-n2cnc(C(=O)N3CCN(C)CC3)c2)n1	none
O=C(Nc1ccccc1N1CCOCC1)c1ccc(S(=O)(=O)NCc2ccco2)cc1	none
Cc1occc1C(=O)N/N=C/c1ccccc1[N+](=O)[O-]	CHX counter 62, Shiga inhibitor 64, LmPK inh 14µM
CCCCCN1CN(S(=O)(=O)c2cccs2)c2nc3ccccc3nc21	CHX counter 16
COc1ccc(OCC(=O)Nc2cc(-c3nc4ccccc4o3)ccc2Cl)cc1	none (no result: CHX counter, Shiga inhibitor, Giardia FBPA inh, RE007 growth inh, LmPK inh)
O=[N+]([O-])c1ccc(Nc2ccc(F)cc2)nc1	CHX counter 15, Shiga inhibitor 32
COc1cccc(CNC(=O)CCC2CCCN(C(=O)c3cc4ccccc4o3)C2)c1 (configuration not stated)	CHX counter 48, Shiga inhibitor 68, LmPK inh inconclusive
CCOC(=O)C1CCCN(C2=NC(=O)/C(=C/c3ccc(O)c(OC)c3)S2)C1 (configuration not stated)	CHX counter 14
CCCCCc1nc2ccccc2c(=O)n1N	CHX counter 22
CCC(=NCc1ccc(Cl)c(Cl)c1)c1nc(-c2ccco2)oc1O	Shiga inhibitor 48
Cc1cc2nc(-c3cccc(Cl)c3)c(Cc3ccsc3)n2c(C)c1Br	none (no result: CHX counter, Shiga inhibitor, Giardia FBPA inh, LmPK inh)
O=P(O)(O)OC[C@@H](O)CO	none (no result: CHX counter, Shiga inhibitor, Giardia FBPA inh, RE007 growth inh, LmPK inh)
Cn1cccc1C(=O)N1CCC2(CC1)CN(C(c1ccccc1)c1ccccc1)C2	none (no result: CHX counter, Shiga inhibitor, RE007 growth inh, LmPK inh)
COc1ccc(-c2csc(NC(=O)C3CCCO3)n2)cc1 (configuration not stated)	CHX counter 43, Shiga inhibitor 82, RE007 growth inh inconclusive
Cn1ncc2c(NCc3ccccc3)ncnc21	CHX counter 13!
C/C(=N\N(C)C)C1=C(O)c2ccccc2C1=O	CHX counter 29.2, Shiga inhibitor 89.4
CC(C)(C)C1CCC(=NNC(=S)NCc2ccccc2)CC1 (configuration not stated)	none
Cc1nc(Nc2ccc3c(c2)OCO3)c2oc3ccccc3c2n1	CHX counter 39, Shiga inhibitor 46
COc1ccccc1/C=N/NC(=O)c1cccc2ccccc12	none (no result: Shiga inhibitor)
CCN(CC(=O)Nc1ccc(C(=O)Nc2ccc(OC)cc2)cc1)Cc1nc2ccccc2c(=O)[nH]1	none
CCOC(=O)c1cc(-c2ccccc2)n[nH]1	CHX counter 19, Shiga inhibitor 47
COc1ccc(C2N(C(=O)c3ccccc3)CCN2C(=O)c2ccc(C)cc2)cc1 (configuration not stated)	none
CCOc1cc(OCC)cc(C(=O)NCc2ccco2)c1	none
CCCn1c(=O)c(C(=O)N/N=C/c2ccc(F)cc2)c(O)c2ccccc21	none
CCOC(=O)c1c(S(=O)(=O)N2CCC(C(=O)Nc3ncccc3C)CC2)c(C)n(C)c1C	none (no result: CHX counter, Shiga inhibitor, Giardia FBPA inh, RE007 growth inh, LmPK inh)
CCOc1cc(CNc2ccc3c(c2)CCC3)ccc1O	CHX counter 34
O=C(N/N=C/C(Br)=C/c1ccccc1)c1cccs1	CHX counter 63, Shiga inhibitor 123
O=C(NNC(=O)c1ccc[nH]1)Nc1cc(Cl)cc(Cl)c1	CHX counter 15
CCc1ccc(-c2cc(C)no2)cc1S(=O)(=O)NCc1ccco1	CHX counter 30, Shiga inhibitor 42
Cc1ccn2cc(CNS(=O)(=O)c3cccs3)nc2c1	CHX counter 23, Shiga inhibitor 46
COc1ccc2ccccc2c1C1CC(=O)N2CN(C3CCCCC3)CSC2=C1C#N (configuration not stated)	Giardia FBPA inh inconclusive, TbPYK inhibitor inconclusive
O=S(=O)(NCc1csc(-c2cccs2)n1)c1cccs1	CHX counter 18, Shiga inhibitor 53
CCOC(=O)N1CCN(C(=O)C2CCC(=O)N(Cc3ccccc3OC)C2)CC1 (configuration not stated)	none (no result: CHX counter, Shiga inhibitor, Giardia FBPA inh, LmPK inh)
O=C(Nc1ccc2nc(-c3ccco3)[nH]c2c1)c1ccco1	CHX counter 33, Shiga inhibitor 45
Cc1ccc(NC(=O)NCCN2CCCCC2)cc1	CHX counter 8.8, RE007 growth inh inconclusive
Cc1cc(C)n(-c2ncc(-c3ccccc3)nn2)n1	CHX counter 57, Shiga inhibitor 90
CCc1cc2c(cc3c(=O)n(CC(=O)NC(C)C)nc(CC)n32)s1	none (no result: CHX counter, Shiga inhibitor, Giardia FBPA inh, RE007 growth inh, LmPK inh)
CCCCOc1ccc(C2=NC(c3ccccc3)=Nc3ccc(OC)cc3N2)cc1	none (no result: CHX counter, Shiga inhibitor, Giardia FBPA inh, RE007 growth inh, LmPK inh)
COc1cc(SC)ccc1C(=O)OCC(=O)NC1CC1	CHX counter 26
COc1ccc(NC(=O)c2ccco2)cc1NC(=O)COc1ccccc1Cl	none (no result: CHX counter, Shiga inhibitor, Giardia FBPA inh, RE007 growth inh, LmPK inh)
COc1cc(/C=C(\C#N)C(=O)NCC2CCCO2)ccc1OC(C)C (configuration not stated)	CHX counter 73
Cc1nc(-c2ccc(Cl)cc2)sc1C1(C)CC(c2cccc(F)c2)=NO1 (configuration not stated)	CHX counter 28, Shiga inhibitor 52

Assay outcomes: PubChem BioAssay, National Center for Advancing Translational Sciences (NCATS)
